The panel holds about 79,000 compounds, 15% with a hit somewhere; the sample as a whole holds those more often. Unmarked numbers belong to inactive results. No stated cut-off is given here; in the data, active means growth inhibition above about 70%; inactive means the rest.

The first assay is described as follows: NCI Yeast Anticancer Drug Screen. Data for the rad50 strain (AID 155).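 Further: 0% = growth of vehicle-only cultures of the same strain.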 The conditions noted are these: S. cerevisiae rad50 strain growth inhibition; at 50.0 µM; hits give high values. A digest of the protocol:
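Inhibition values express reduced yeast growth in compound-treated cultures relative to vehicle-treated controls.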
For `CC(=O)C(C)(O)C(OP(=O)(O)O)c1ccccc1` (stereo not given), the growth inhibition was 0.65%.

For `CSc1nc(N)n2nc(C3CC3)cc2n1`, the growth inhibition is 5.5%.

Turning to `CN(C)c1nc(Cl)nc2nc(Cl)[nH]c12`, the growth inhibition is -10.9%.

As for `CCN1CCCC(N)C1` (stereo not given), the growth inhibition is -26.1%.

On to `COC(=O)C1CCC(=O)CC1`, for which the growth inhibition is -1%.

With `CC/C=C\C/C=C\C/C=C\CCCCCCCC(=O)OC(COC(=O)CCCCCCCCCCCCCCCCC)COC1OC(CO)C(O)C(O)C1O` (stereo not given), the growth inhibition was 38.4%.

On to `Cc1ccccc1OS(=O)(=O)c1ccc(Br)cc1`, for which the growth inhibition is -4.2%.

As to `CN1CCC(C(O)c2ccccc2)CC1` (stereo not given), the growth inhibition was 3.95%.

With `CC1CCC(C(C)C)N(C)CC1` (stereo not given), the growth inhibition was -17.2%.

As for `c1cc2c(cc1CC1CO1)OCO2` (stereo not given), the growth inhibition is -12.2%.

`CCOC(=O)c1cnc(N)nc1N`: the growth inhibition was 6.35%.

Regarding `[Fe+2].[Fe+2].c1ccc2c(c1)-c1nc-2nc2[n-]c(nc3nc(nc4[n-]c(n1)c1ccccc41)-c1ccccc1-3)c1cc3c4nc5nc(nc6[n-]c(nc7nc(nc([n-]4)c3cc21)-c1ccccc1-7)c1ccccc61)-c1ccccc1-5`, the growth inhibition is -5.95%.

Regarding `Cc1ccc(S(=O)(=O)N2CCOCC2)cc1`, the growth inhibition was -2.9%.

For `NS(=O)(=O)c1cc2c(cc1Cl)NC(C(=O)NNC(=O)c1ccncc1)=NS2(=O)=O`, the growth inhibition is -1.6%.

`C=C(C)C1CC=C(C)/C(=N\O)C1` (stereo not given): the growth inhibition is -5.15%.

On to `CCOc1cccc2c1N[S@@](=O)S2`, for which the growth inhibition was 4.85%.

Turning to `CC(C)(C)SC(=S)SCC(=O)c1cc2ccccc2o1`, the growth inhibition is 35.7%.

With `COC1(c2ccccc2)OC(=O)C(C)(C)c2ccccc21` (stereo not given), the growth inhibition was -5.1%.

Turning to `O/N=C/c1cc2c(cc1Br)OCO2`, the growth inhibition is -4.2%.

Regarding `COc1cc2ccncc2cc1O`, the growth inhibition was -7.25%.

For the compound `Cc1cc(=O)[nH]c2cc(O)c(C(=O)O)cc12`, the growth inhibition was -2.95%.

For `N#Cc1cn(C2OC(CO)C3OC32)c2ncnc(NC(=O)c3ccccc3)c12` (stereo not given), the growth inhibition was 28.9%.

For `CCc1ccc(C(C)=O)cc1`, the growth inhibition was 7.05%.

Regarding `Nc1c(Br)cc(Br)cc1-c1cc(Br)cc(Br)c1N`, the growth inhibition is 3.65%.

As for `Oc1ccc(-c2c3ccccc3c(-c3ccc(OCCBr)cc3)c3ccccc23)cc1`, the growth inhibition was -24.2%.

On to `OCC1CCN(CCOCc2ccccc2)C1` (stereo not given), for which the growth inhibition is 9.25%.

For `CNC(=S)SSSC(=S)NC`, the growth inhibition was 13.1%.

`O=C1c2ccccc2C(=O)N1CNc1cccc(Cl)c1`: the growth inhibition is 6.45%.

With `CCCCCCCCS(=O)(=O)NC`, the growth inhibition was 0.95%.

Consider `COC(=O)CCSC(=S)NCc1ccccc1`, for which the growth inhibition is -14.4%.

With `O=C(NC1CCC(CC2CCC(NC(=O)C34CC5CC(CC(C5)C3)C4)CC2)CC1)C12CC3CC(CC(C3)C1)C2` (stereo not given), the growth inhibition was -13%.

With `CCOC(=N)CC(=O)NC(C)c1ccccc1` (stereo not given), the growth inhibition is 2.25%.

As for `Nc1nc(C2CCCCC2)cc(=O)[nH]1`, the growth inhibition was 1.2%.

For `O=C1CNC(=O)N1Nc1ccccc1`, the growth inhibition was -9.35%.

`Cc1cc(C)c(F)c(C)c1N`: the growth inhibition is -32.5%.

Regarding `COC1OC(COC(=O)c2ccccc2)C(SC(=O)c2ccccc2)C1OC(=O)c1ccccc1` (stereo not given), the growth inhibition was -21.1%.

For the compound `CC1(C)CC(=O)C2=C(C1)NC(SSC1=C(C#N)C(c3ccc(F)cc3)C3=C(CC(C)(C)CC3=O)N1)=C(C#N)C2c1ccc(F)cc1` (stereo not given), the growth inhibition is -22.4%.

Regarding `Oc1cccc(C=NCCN=Cc2cccc(O)c2O)c1O.[Fe]`, the growth inhibition is -9.35%.

For `CC(=O)OCC1OC(Nc2[nH]c(=O)n(C)c(=O)c2C(=O)CCl)C(OC(C)=O)C(OC(C)=O)C1OC(C)=O` (stereo not given), the growth inhibition is 5.15%.

For `Nc1cc(=O)n(C2CC(O)C(CO)O2)cn1` (stereo not given), the growth inhibition is 7.25%.

The next assay can be described thus: NCI Yeast Anticancer Drug Screen. Data for the mec2-1 strain (AID 157). The conditions noted are these: S. cerevisiae mec2-1 strain, at 50.0 µM, hits give high values. A digest of the protocol:
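Growth inhibition is read against vehicle-treated controls after compound exposure of the mec2-1 yeast strain, which is defective in DNA damage repair or cell cycle control.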
As to `CC(=O)C(C)(O)C(OP(=O)(O)O)c1ccccc1` (stereo not given), the growth inhibition was -10.5%.

`CSc1nc(N)n2nc(C3CC3)cc2n1`: the growth inhibition is -10.8%.

Turning to `CN(C)c1nc(Cl)nc2nc(Cl)[nH]c12`, the growth inhibition is 3.15%.

Turning to `CCN1CCCC(N)C1` (stereo not given), the growth inhibition was -23.2%.

As to `COC(=O)C1CCC(=O)CC1`, the growth inhibition is -0.35%.

With `CC/C=C\C/C=C\C/C=C\CCCCCCCC(=O)OC(COC(=O)CCCCCCCCCCCCCCCCC)COC1OC(CO)C(O)C(O)C1O` (stereo not given), the growth inhibition is 8.55%.

`Cc1ccccc1OS(=O)(=O)c1ccc(Br)cc1`: the growth inhibition is 13.8%.

For the compound `CN1CCC(C(O)c2ccccc2)CC1` (stereo not given), the growth inhibition is -3.8%.

Turning to `CC1CCC(C(C)C)N(C)CC1` (stereo not given), the growth inhibition is -22.6%.

For the compound `c1cc2c(cc1CC1CO1)OCO2` (stereo not given), the growth inhibition was -11.7%.

As to `CCOC(=O)c1cnc(N)nc1N`, the growth inhibition is -16.1%.

With `[Fe+2].[Fe+2].c1ccc2c(c1)-c1nc-2nc2[n-]c(nc3nc(nc4[n-]c(n1)c1ccccc41)-c1ccccc1-3)c1cc3c4nc5nc(nc6[n-]c(nc7nc(nc([n-]4)c3cc21)-c1ccccc1-7)c1ccccc61)-c1ccccc1-5`, the growth inhibition is -18.9%.

Take `Cc1ccc(S(=O)(=O)N2CCOCC2)cc1`: the growth inhibition was -20.1%.

As to `NS(=O)(=O)c1cc2c(cc1Cl)NC(C(=O)NNC(=O)c1ccncc1)=NS2(=O)=O`, the growth inhibition was -16.5%.

Turning to `C=C(C)C1CC=C(C)/C(=N\O)C1` (stereo not given), the growth inhibition was -9.9%.

In the case of `CCOc1cccc2c1N[S@@](=O)S2`, the growth inhibition was -26.7%.

Regarding `CC(C)(C)SC(=S)SCC(=O)c1cc2ccccc2o1`, the growth inhibition is 3.5%.

For the compound `COC1(c2ccccc2)OC(=O)C(C)(C)c2ccccc21` (stereo not given), the growth inhibition was 7.65%.

As to `O/N=C/c1cc2c(cc1Br)OCO2`, the growth inhibition is -9.9%.

Turning to `COc1cc2ccncc2cc1O`, the growth inhibition is -18.4%.

Take `Cc1cc(=O)[nH]c2cc(O)c(C(=O)O)cc12`: the growth inhibition is 3.7%.

With `N#Cc1cn(C2OC(CO)C3OC32)c2ncnc(NC(=O)c3ccccc3)c12` (stereo not given), the growth inhibition was 9.1%.

In the case of `CCc1ccc(C(C)=O)cc1`, the growth inhibition is 41.5%.

Regarding `Nc1c(Br)cc(Br)cc1-c1cc(Br)cc(Br)c1N`, the growth inhibition is 17%.

For `Oc1ccc(-c2c3ccccc3c(-c3ccc(OCCBr)cc3)c3ccccc23)cc1`, the growth inhibition is -9.75%.

For `OCC1CCN(CCOCc2ccccc2)C1` (stereo not given), the growth inhibition is -0.4%.

For the compound `CNC(=S)SSSC(=S)NC`, the growth inhibition was -1.9%.

Turning to `O=C1c2ccccc2C(=O)N1CNc1cccc(Cl)c1`, the growth inhibition is 13.2%.

In the case of `CCCCCCCCS(=O)(=O)NC`, the growth inhibition was -9.8%.

As for `COC(=O)CCSC(=S)NCc1ccccc1`, the growth inhibition was -30.1%.

Consider `O=C(NC1CCC(CC2CCC(NC(=O)C34CC5CC(CC(C5)C3)C4)CC2)CC1)C12CC3CC(CC(C3)C1)C2` (stereo not given), for which the growth inhibition was 7.6%.

Regarding `CCOC(=N)CC(=O)NC(C)c1ccccc1` (stereo not given), the growth inhibition is -3.6%.

Take `Nc1nc(C2CCCCC2)cc(=O)[nH]1`: the growth inhibition is 9%.

Consider `O=C1CNC(=O)N1Nc1ccccc1`, for which the growth inhibition was -2.55%.

Turning to `Cc1cc(C)c(F)c(C)c1N`, the growth inhibition was 17.6%.

As to `COC1OC(COC(=O)c2ccccc2)C(SC(=O)c2ccccc2)C1OC(=O)c1ccccc1` (stereo not given), the growth inhibition is -1.35%.

Regarding `CC1(C)CC(=O)C2=C(C1)NC(SSC1=C(C#N)C(c3ccc(F)cc3)C3=C(CC(C)(C)CC3=O)N1)=C(C#N)C2c1ccc(F)cc1` (stereo not given), the growth inhibition was -12.8%.

For the compound `Oc1cccc(C=NCCN=Cc2cccc(O)c2O)c1O.[Fe]`, the growth inhibition was -5.7%.

For `CC(=O)OCC1OC(Nc2[nH]c(=O)n(C)c(=O)c2C(=O)CCl)C(OC(C)=O)C(OC(C)=O)C1OC(C)=O` (stereo not given), the growth inhibition is 18.5%.

`Nc1cc(=O)n(C2CC(O)C(CO)O2)cn1` (stereo not given): the growth inhibition is 2.05%.
